D3 antag: qHTS of D3 Dopamine Receptor Antagonist: qHTS; max response, negative = inhibition, %; AID 652054, 2013; D(3) dopamine receptor (Homo sapiens), P35462; D3R cells, DiscoveRx beta-arrestin luminescence, antagonist mode; hits give low values; actives 2.5% (n = 360,000); in the data active means max response below about -50%; inconclusive means no clear call, values can overlap the other calls; further: on the % scale 0 is the no-effect control and ±100 the full control effect
Target sequence (P35462 whole entry, looked up): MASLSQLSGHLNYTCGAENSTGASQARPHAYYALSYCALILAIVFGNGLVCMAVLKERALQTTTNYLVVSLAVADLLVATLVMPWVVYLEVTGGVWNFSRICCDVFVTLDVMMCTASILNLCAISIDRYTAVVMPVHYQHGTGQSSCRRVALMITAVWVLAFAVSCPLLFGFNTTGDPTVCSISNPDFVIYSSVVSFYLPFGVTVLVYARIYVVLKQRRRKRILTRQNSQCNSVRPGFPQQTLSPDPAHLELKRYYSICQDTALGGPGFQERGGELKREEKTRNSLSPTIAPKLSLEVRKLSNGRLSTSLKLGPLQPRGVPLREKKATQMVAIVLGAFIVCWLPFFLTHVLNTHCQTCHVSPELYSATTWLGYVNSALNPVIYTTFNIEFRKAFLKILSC
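Cells expressing the human receptor were seeded at 1500 cells/well, incubated overnight at 37 degrees C in 5% CO2, then exposed to library compounds with dopamine controls for 90 minutes at 37 degrees C before luminescent detection.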
DT40 TDP1 CPT: qHTS for Inhibitors of human tyrosyl-DNA phosphodiesterase 1 (TDP1): qHTS in cells in presence of CPT. Potency, µM (doses to about 46.2 µM), for the others: top-dose activity change, negative = growth inhibition, hits mostly inhibitors. chicken DT40 Tdp1-/-;hTDP1 cells + 20 nM CPT, ATP luminescence, 48 h. actives 12% (n = 420,000); further: potency means the concentration at half of the fitted maximal effect; on the % scale 0 is the no-effect control and ±100 the full control effect; nearly all actives have a fitted effect of over 55% in size
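Chicken DT40 Tdp1-/- cells stably complemented with human TDP1 were seeded at 400 cells/well in medium containing 20 nM camptothecin, exposed to pin-transferred compounds, and grown at 37 °C for at least 48 hr. Viability was read as ATP luminescence.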
DRD3 agonist: qHTS of D3 Dopamine Receptor Agonist: qHTS. D(3) dopamine receptor (Homo sapiens), P35462. D3R DiscoveRx beta-arrestin cells, luminescence, 90 min. max activation, %. actives 0.58% (n = 410,000). AID 652048, 2013; in the data active means max activation above about 30%; further: 0% is about no effect
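Cells at 1500/well, incubated overnight, then treated with pinned compounds (dopamine as control) for 90 min at 37 degrees C. DiscoveRx reagent added for 30 - 60 minutes at room temperature; luminescence read.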
IL-1B inflam inh: qHTS for Inhibitors of Inflammasome Signaling: IL-1-beta AlphaLISA Primary Screen; THP-1 LPS/ATP IL-1B secretion, AlphaLISA, 16 h; hits give low values; activity change, % at 57.5 µM; actives 4.7% (n = 360,000); in the data active means activity change below about -50%; inconclusive means mostly about -30% to -49%; further: on the % scale 0 is the no-effect control and ±100 the full control effect
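Secreted IL-1B measured by AlphaLISA bead assay after 16 h compound exposure of THP-1 cells; compounds (final up to 57.5 uM) added 1 h before LPS (250 ng/mL) and ATP (1.25 mM) stimulation; lower signal means less secretion.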
ClpP mod: qHTS Assay for Activators of ClpP; purified B. subtilis ClpP, FRET peptide cleavage, 20 min; Potency, µM (series often up to 57.5 µM), for inactives: at the highest dose activity change, negative = active; actives 1.9% (n = 340,000); active means well fitted falling curve with a large enough effect; inconclusive means small, poorly fitted or top-dose-only effect; inactive means no such curve, though single readings can be large or run the other way; further: potency means the concentration at half of the fitted maximal effect; the source files actives as falling curves though it sought activators and does not explain the sign; nearly all actives have a fitted effect of over 65% in size
Target sequence (P80244 whole entry, looked up): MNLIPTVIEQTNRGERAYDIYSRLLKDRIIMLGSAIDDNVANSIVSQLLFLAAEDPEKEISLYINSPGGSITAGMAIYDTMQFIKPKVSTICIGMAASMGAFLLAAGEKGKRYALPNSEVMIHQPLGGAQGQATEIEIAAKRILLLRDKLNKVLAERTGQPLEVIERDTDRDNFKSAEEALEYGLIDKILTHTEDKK
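FRET quenching reversal measured ClpP activation: 10 microg/mL B. subtilis ClpP at pH 8 with the FRET-FV decapeptide, read at 430 nm after 320 nm excitation. The 20-min minus 0-min signal was scaled between DMSO/no-enzyme wells and ADEP (5.8 microM final).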
TDP1 cell noCPT: qHTS for Inhibitors of human tyrosyl-DNA phosphodiesterase 1 (TDP1): qHTS in cells in absence of CPT. DT40 Tdp1-/- hTDP1 cells, no CPT, ATP luminescence, 48 h. Potency, µM (highest dose often 46.2 µM), inactives show top-dose activity change, negative = growth inhibition, hits mostly inhibitors. actives 15% (n = 420,000); further: potency means the concentration at half of the fitted maximal effect; on the % scale 0 is the no-effect control and ±100 the full control effect; nearly all actives have a fitted effect of over 55% in size
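No-CPT arm: Tdp1-/-;hTDP1 DT40 cells (400/well) plus compounds, incubated ≥48 hr at 37 °C. Readout CellTiter-Glo luminescence.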
* = called active by the depositor; ? = inconclusive; . = no result given. Sampled rows, rich in hits. Any-hit rate of the full collection: about 21%. Unless noted, the call rests on the fitted dose curve; in most records, active means well fitted inhibition curve with a large enough effect; inconclusive means small, poorly fitted or top-dose-only effect; inactive means flat fitted curve, though single readings scatter.

SMILES	D3 antag	DT40 TDP1 CPT	DRD3 agonist	IL-1B inflam inh	ClpP mod	TDP1 cell noCPT
CC1CN(C(=O)Cn2cnc3c2c(=O)n(C)c(=O)n3C)CC(C)O1 (configuration not stated)	?	3.9%	0.8	22.5	0.0%	-7.6%
COc1ccc(C(=O)NNC(=O)C(=O)Nc2ccc(C)c(Cl)c2)cc1	0.8	23.1µM*	-3.8	-10.7	2.6%	?
COc1ccc(C2CC(c3cccs3)=NN2C(=O)CCl)cc1OC (configuration not stated)	?	2.59µM*	-0.3	-102.6*	-7.7%	3.26µM*
O=S(=O)(c1ccccc1)N1CCC2(CCCN(c3ncccn3)C2)CC1	.	-3.5%	.	.	.	?
O=C(Nc1nc(-c2ccccn2)cs1)c1ccc(-c2ccccc2F)o1	9.6	5.8µM*	-11.1	94.3	?	10.3µM*
COc1ccc(N2c3ccccc3CN(Cc3ccccc3)[C@@H](C)[C@H]2Cc2cccnc2)cc1	62.1	?	1.8	22.8	?	20.6µM*
CCOC(=O)Cn1c(S(=O)(=O)Cc2ccccc2)nc2ccccc21	?	-2.4%	-2.9	14.6	-2.2%	?
CC1=C(C(=O)N2CCOCC2)C(c2ccc(-c3ccccc3)cc2)NC(=S)N1 (configuration not stated)	-12.1	-1.8%	-1.9	21.6	28.2µM*	-2.5%
Cn1cccc1/C=N/N1CCN(Cc2cccc3ccccc23)CC1	0.8	?	-3.3	?	-9.8%	13µM*
OCc1cc([C@@H](O)CNCCCCCCOCCCCc2ccccc2)ccc1O	.	9.44µM*	.	.	1.9%	10.6µM*
COc1ccccc1NC(=O)c1sc2nc(N3CCOCC3)c3c(c2c1N)CC(C)(C)OC3	.	2.1%	2.5	.	-15.6%	5.4%
CCc1ccccc1NC(=O)c1cc(S(=O)(=O)N2CCc3ccccc32)ccc1F	.	16.4µM*	-6.6	.	0.0%	10.3µM*
CCC(=O)N1c2ccccc2C(C)(c2ccccc2)CC1(C)C (configuration not stated)	.	-15.8%	0.4	.	-6.8%	-28.4%
CC1CCCCN1S(=O)(=O)c1ccc2[nH]c(=O)cc(C(=O)NCCCN3CCCCCC3)c2c1 (configuration not stated)	-10.6	-0.4%	0.9	-8.3	-6.7%	10.3%
COc1cc(/C=N/N2C(=O)C3C4C=CC(CC4)C3C2=O)ccc1O (configuration not stated)	-20.6	-15.6%	-4.8	56.4	.	0.0%
COc1ccc(NC(=O)C2CCC(CNS(=O)(=O)c3ccc(Br)s3)CC2)c(OC)c1 (configuration not stated)	.	18.4µM*	-6.3	.	-0.1%	?
O=C(Cn1nnc(-c2ccccc2Cl)n1)Nc1cccc(S(=O)(=O)N2CCCC2)c1	14.1	23.1µM*	2.0	?	.	20.6µM*
c1cc2[nH]snc2c2nc(C3CC3)nc12	24.3	18.4µM*	33.9*	-86.2*	-27.1%	13µM*
COc1cc(C(=O)Nc2nnc(S(=O)(=O)N(C)c3ccccc3)s2)cc(OC)c1OC	.	?	-7.6	.	-7.4%	?
CC(C)CCNC(=O)C(=O)Nc1cc2c3c(c1)CCC(=O)N3CCC2	2.2	-2.7%	4.3	-6.6	-1.0%	11.6%
CC(O)CNc1nc2c(c(=O)n(Cc3ccccc3)c(=O)n2C)n1C (configuration not stated)	0.2	10.5%	-12.2	-1.9	0.9%	-13.5%
COc1ccc(S(=O)(=O)Oc2ccc3cccc(N)c3c2)cc1	14.5	?	4.5	-9.5	.	?
COc1ccc(C2=C(c3ccc(OC)c(OC)c3)CN3CCCCC3C2)cc1 (configuration not stated)	0.0	?	-39.7	-3.8	-3.8%	?
O=C1NC(c2ccccc2)=C(c2nc3ccccc3s2)C(c2ccc(F)cc2)N1 (configuration not stated)	-56.3*	?	14.3	-75.3*	-7.3%	?
COc1cc(OC)c(NC(=O)Cn2cccc2)cc1Cl	15.4	2.8%	4.8	-12.3	-2.4%	11.4%
SMILES	D3 antag	DT40 TDP1 CPT	DRD3 agonist	IL-1B inflam inh	ClpP mod	TDP1 cell noCPT
Cc1cc(C)cc(OCC(=O)Nc2nonc2-c2ccc(Br)cc2)c1	.	?	-13.5	.	1.3%	-17.3%
CCCCN(C)CCNC(=O)c1ccc2c(=O)n(CCc3ccccc3)c(=O)[nH]c2c1	.	13µM*	-1.2	.	-13.9%	23.1µM*
O=C(CN1CC[n+]2c(-c3cccs3)csc21)c1ccc(-c2ccccc2)cc1	11.3	9.2µM*	0.2	-88.7*	0.6%	8.2µM*
O=C(NCc1ccc(F)cc1)c1cc(C2CCCCN2S(=O)(=O)Cc2ccccc2)on1 (configuration not stated)	-99.1*	?	-16.0	-28.5	-4.7%	?
COc1ccccc1N(C)S(=O)(=O)c1ccc(Cl)c(C(=O)NC2=NCCS2)c1	4.8	2.6%	2.1	-13.3	.	-27.9%
c1ccc2c(c1)CC(N1CCCCC1)c1ccccc1S2 (configuration not stated)	-1.1	?	-3.1	0.0	1.5%	?
COc1cc(OC)cc(-c2cc3nc4c(c(N5CCN(c6ncccn6)CC5)n3n2)CCCC4)c1	34.9	?	9.1	-10.8	35.5µM*	23.1µM*
Cc1cc(C)n2nc(SCc3c(F)cccc3Cl)nc2n1	-15.0	?	-5.3	-5.0	-0.8%	25.9µM*
COc1ccc(OCCSc2nnc(C)n2-c2ccccc2)cc1	?	29.1µM*	-4.9	-9.1	0.0%	25.9µM*
COc1ccc(NC(=S)N(CCCN2CCOCC2)Cc2ccco2)cc1	-0.6	9.2%	-5.5	24.5	.	6.5%
CCOc1ccc(C2=CC(c3cc(Br)ccc3F)n3ncnc3N2)cc1Cl (configuration not stated)	.	14.6µM*	0.6	.	?	18.4µM*
COc1ccc(NC(=O)c2cccc3ccccc23)cc1OC	19.4	-13.2%	4.3	?	-2.7%	-7.7%
O=C(CCl)N(Cc1cc(=O)[nH]c2ccccc12)c1ccccc1	-1.1	4.11µM*	-2.2	-77.6*	?	2.31µM*
